From PubChem
Shown are actives, neighbours in structure and some others; about 3.6% of the full set was active somewhere.
DUSP3 inh – VHR1 phosphatase inhibitors, primary screen, biochemical, absorbance, uHTS. inhibition, % at 13.3 µM. recombinant VHR phosphatase, pNPP absorbance. 290,000 tested, 0.52% active. Dual specificity protein phosphatase 3 (Homo sapiens), P51452; in the data active means inhibition above about 50%
Target sequence (P51452 whole entry, looked up): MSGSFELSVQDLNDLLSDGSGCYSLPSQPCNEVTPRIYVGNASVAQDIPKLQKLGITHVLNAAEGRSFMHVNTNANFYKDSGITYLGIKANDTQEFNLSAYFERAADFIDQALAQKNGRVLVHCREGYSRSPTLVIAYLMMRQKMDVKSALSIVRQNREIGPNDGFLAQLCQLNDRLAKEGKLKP
FBA Mtb inh – Mtb FBA enzyme inhibitors, primary screen, biochemical, fluorescence, strain H37Rv. Fructose-bisphosphate aldolase (Mycobacterium tuberculosis (strain ATCC 25618 / H37Rv)), …. purified M. tuberculosis FBA, fluorescence read-out. inhibition, % at 1 µM. 360,000 tested, 2.3% active. AID 588726, 2011; in the data active means inhibition above about 27%;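 further: 0% = vehicle and 100% = reference inhibitor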
Target sequence (P9WQA3 whole entry, looked up): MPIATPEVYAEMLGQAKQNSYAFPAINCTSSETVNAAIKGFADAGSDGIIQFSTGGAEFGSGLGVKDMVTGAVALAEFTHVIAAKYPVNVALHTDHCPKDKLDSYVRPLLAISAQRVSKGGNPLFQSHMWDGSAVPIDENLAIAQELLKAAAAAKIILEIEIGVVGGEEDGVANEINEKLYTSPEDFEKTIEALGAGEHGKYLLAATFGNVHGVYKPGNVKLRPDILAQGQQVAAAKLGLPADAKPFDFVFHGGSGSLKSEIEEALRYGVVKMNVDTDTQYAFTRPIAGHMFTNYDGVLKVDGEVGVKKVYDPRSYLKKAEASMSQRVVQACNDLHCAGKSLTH
Mtb hypoxia inh – PubChem AID 1159583; M. tuberculosis hypoxia-regulated fluorescent reporter, fluorescence; fluorescence inhibition, % (concentration not given with the values); 300,000 tested, 0.1% active; in the data active means fluorescence inhibition mostly above about 23%, no sharp cut-off; inactive means mostly below about 17%
GDH-TPI counter – GDH-TPI coupling enzyme inhibitors, primary screen, artefact control for M. tuberculosis FBA inhibitor project, biochemical, absorbance, full deck | GDH-TPI coupled enzyme counterscreen, NADH absorbance | inhibition, % at 4.8 µM | 360,000 tested, 1.2% active; in the data active means inhibition above about 30%;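 further: 0% = DMSO wells and 100% = wells lacking the enzyme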
Mtb bLac sens – beta-lactam sensitization of Mtb H37Rv, H37Rv; M. tuberculosis H37Rv growth with meropenem, percent inhibition; inhibition, % at 25 µM; 330,000 tested, 0.27% active; call rule not given here;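 further: growth measured after seven days incubation then overnight dye step; 0% = bacteria only wells and 100% = bacteria with antibiotic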
An asterisk follows results filed as active; nt = not tested or not shown; + = active, no number.

SMILES | DUSP3 inh | FBA Mtb inh | Mtb hypoxia inh | GDH-TPI counter | Mtb bLac sens
COC(=O)C1CC2CCC(O)CC2N1Cc1ccc(Cl)cc1 (stereo unspecified) | nt | nt | 5.3 | nt | nt
N=c1c(C(=O)NCc2ccc(F)cc2)cc2c(=O)n3ccccc3nc2n1Cc1ccco1 | 13.2 | 38.0* | nt | 6.7 | 95.4
COc1cc2cc(Oc3ccc4ccc(=O)oc4c3)c(=O)oc2cc1OC1OC(COC(=O)CC(C)(O)CC(=O)O)C(O)C(O)C1O (stereo unspecified) | 0.2 | 26.1 | nt | 32.4* | -5.4
COCCCNC(=S)NN=Cc1ccc(OC)c(Br)c1 | nt | nt | -2.3 | nt | nt
CN(C)CCCNc1oc(-c2ccccc2)nc1C#N | 25.3 | 130.6* | 6.1 | 6.0 | 25.6
N#C/C(=C/Nc1ccccc1C(=O)O)C(N)=O | 12.5 | -4.6 | 14.5 | 68.3* | 9.5
c1ccc2c(c1)C1=NCCN1c1ccccc1-2 | nt | 72.6* | nt | 7.6 | nt
NC(=S)NN=Cc1ccc(-c2ccc(S(=O)(=O)Nc3ncccn3)cc2)o1 | nt | 20.2 | 7.3 | 32.6* | -2.2
CCCc1cc(NCCCN(C)C)n2c(nc3ccccc32)c1C#N | nt | 112.1* | 4.0 | 6.4 | 10.8
C=CCNc1oc(-c2ccc(OCC)cc2)nc1C#N | -9.0 | 128.5* | 1.7 | 17.5 | -1.4
CC(CCc1ccco1)=NNC(=O)CNc1cccc2ccccc12 | nt | nt | 7.3 | nt | nt
O=C(Nc1cccc2c1CCCC2)c1ccccc1Br | 51.5* | 0.7 | 8.4 | -1.7 | -0.5
CCOC(=O)C(C#N)=CN1CCN(C(=O)CCCl)c2ccccc21 | nt | -4.3 | 7.5 | 18.5 | nt
C/C(=N\Nc1ccc(Cl)c(C(=O)O)c1)c1ccc(N2CCOCC2)cc1 | -22.9 | -2.7 | nt | 30.9* | -1.7
CC(C)NC(=O)Nc1ccc2c(c1)C(=O)N(C(C)CO)CC(C)C(CN(C)S(=O)(=O)c1cccs1)O2 (stereo unspecified) | nt | nt | 8.6 | nt | nt
COC1=CC(=O)OC(C=Cc2ccccc2)C1 (stereo unspecified) | nt | nt | 0.7 | nt | nt
CCCCOc1ccc(/C=C/C(=O)Nc2ccc(C(N)=O)cc2)cc1 | -0.9 | -1.1 | 9.6 | 16.2 | 2.7
O=C(Nc1ccccc1)C1=CC(c2ccc(Br)cc2)CC(OCc2ccc(CO)cc2)O1 (stereo unspecified) | nt | nt | 0.0 | nt | nt
CSC[C@H](NC(=O)COc1cc2c(c3oc(=O)c(C)c(C)c13)CCC(C)(C)O2)C(=O)O | 2.4 | + | 2.9 | 15.0 | 3.6
CC1CN=C(N(C)C)N1CCc1ccc(F)cc1 (stereo unspecified) | nt | nt | 8.9 | nt | nt
CC(C)(C=NNC(=O)CSCc1ccccc1Cl)CCC#N | nt | nt | 9.3 | nt | nt
COc1cc2c(C#N)c(N3CCCC3)nc(N)c2c(N)n1 | 15.5 | 4.9 | 11.1 | 15.0 | 14.2
COCCNc1cc(C)c(C#N)c2nc3ccccc3n12 | -23.9 | 193.4* | nt | 9.7 | 3.3
CN(C)CCCN(C(=O)c1ccc2c(c1)CCCC2)c1nc2ccc(Cl)cc2s1 | 23.7 | -0.9 | 38.3* | 7.9 | 100.0
CCCCCCSc1ccc(-c2nc3ccc(Cl)cn3c2NCCCC)cc1OC | nt | 3.9 | 4.7 | -3.5 | 6.8
SMILES | DUSP3 inh | FBA Mtb inh | Mtb hypoxia inh | GDH-TPI counter | Mtb bLac sens
COc1cccc(Nc2c([N+](=O)[O-])cncc2[N+](=O)[O-])c1 | -3.2 | 1.4 | 10.2 | 4.5 | 89.9
COc1ccc2c(c1OC)C(=O)N1C2SC(C)(C)[C@H]1C(=O)NCC(C)C (stereo partly specified) | 7.2 | 152.0* | -1.8 | 2.8 | -2.3
O=C(CCC(=O)NN=Cc1ccc(Br)o1)NN=Cc1ccc(Br)o1 | nt | nt | 9.9 | nt | nt
COc1cc(/C=C/C(=O)N2CCC=CC2=O)cc(OC)c1OC | nt | 2.8 | nt | 35.3* | 61.2
NC(=NOC(=O)CC1CCCCC1)c1cccc([N+](=O)[O-])c1 | nt | nt | 6.7 | nt | nt
Cc1[nH]c2ccccc2c1C=NNC(=O)c1ccc(N)cc1 | nt | nt | -1.5 | nt | nt
c1ccc2sc(-c3ccncc3)nc2c1 | -18.6 | 2.2 | -7.2 | 7.5 | -2.5
Cc1ccc(O)c(CN(C)Cc2cc(C)ccc2O)c1 | nt | 2.5 | 3.2 | 3.9 | nt
C=CCn1c(SCC(=O)c2ccc(NS(=O)(=O)c3ccccc3)cc2)nnc1-c1cccs1 | -12.1 | 3.0 | -0.7 | 35.2* | -0.8
c1ccc2c(Nc3nnc(-c4ccncc4)s3)cccc2c1 | 10.4 | 0.3 | -0.5 | 37.5* | 64.8
CN1CCN(C(=O)C2=CC(C3CCCCC3)CC(OCc3ccc(CO)cc3)O2)CC1 (stereo unspecified) | nt | nt | 9.4 | nt | nt
Cn1c(=O)oc2cc(S(=O)(=O)NCc3ccccc3)ccc21 | 50.9* | -2.7 | 9.6 | 21.7 | -0.8
CC(=NNC(=O)c1ccncc1)c1cc2ccc(O)cc2oc1=O | nt | nt | 11.0 | nt | nt
N#Cc1ccc(C23CC4(C2)C(CN(Cc2ccc(-c5ccccc5)cc2)C4c2ccccc2)C3c2ccc(Cl)nc2)cc1 (stereo unspecified) | nt | nt | -3.7 | nt | nt
O=C(NCCN1CCOCC1)C1CC(=O)N(c2ccc(Cl)cc2)C1 (stereo unspecified) | 50.0* | 0.2 | 1.0 | 3.7 | -0.1
Cc1ccc(C)c(S(=O)(=O)Nc2ccc(S(=O)(=O)Nc3ncccn3)cc2)c1 | nt | -4.3 | 0.1 | 1.1 | -3.2
CC(C)C(C(=O)N1CCN(C(=O)OC(C)(C)C)CC1)n1cc(CCO)nn1 (stereo unspecified) | nt | nt | 18.6 | nt | nt
CN1CCN(Cc2c(O)ccc3cc(-c4ccccn4)c(=O)oc23)CC1 | 25.1 | + | 4.4 | 10.8 | -8.0
CC(=NNC(=O)c1ccncc1)c1ccc(O)cc1O | nt | -1.0 | 11.3 | 41.4* | nt
Cc1ccc2nc3c(cc(C(=O)NC4CCS(=O)(=O)C4)n3Cc3ccccc3)c(=O)n2c1 (stereo unspecified) | 15.0 | + | 4.7 | 25.9 | 11.1
CCCN(CCC)CCCNC(=O)c1cn(-c2ccc(OC)cc2)c(=O)c2ccccc12 | 52.6* | 4.7 | -11.3 | 11.3 | -5.7
CN(CCCCCCN(C)Cc1ccccc1O)Cc1ccccc1O | 51.5* | -0.2 | 7.1 | -2.6 | -8.0
COc1ccc(-c2nc(C#N)c(N3CCOCC3)o2)cc1OC | 14.2 | + | -7.3 | 11.8 | -9.3
O=C(NN=Cc1cccc([N+](=O)[O-])c1)c1ccc2c(c1)OCCO2 | nt | nt | 7.3 | nt | nt
O=C(NCCO)c1ccc2[nH]c3c(c2c1)CCCC3 | 15.3 | 2.4 | 14.9 | 5.7 | -0.9
CCCCc1cc(=O)oc2c(CN3CCCC3)c(O)ccc12 | 31.6 | + | 3.4 | 4.5 | -6.5
CC(C)OCCCn1c(-c2ccco2)nc2nc3ccccc3nc21 | -0.9 | + | 5.6 | 36.0* | 18.1
